Structures can show the parent of a compound that is named as a salt. Among all 1,800 compounds or so, about 50 (3%) showed activity. The sample holds actives, similar compounds and a random draw of the others, so the mix is not that of the screen.
What follows are molecules tested on mouse p16Ink4a+/- lung fibroblasts (INKBRITE, bleomycin-injured) (assay: percentage of GFP+ (p16Ink4a+) fibroblasts among all cells in well; higher = less depletion of p16Ink4a+ cells, active = 20 or less). Details: 1 µM; 3 days.

| SMILES | percentage of GFP+ |
| --- | --- |
| Cc1cc(C)c(CNC(=O)c2cc(-c3ccc(CN4CCOCC4)cc3)cc3c2cnn3C2CCCC2)c(O)n1 | 49.7% (inactive) |
| NC(Cc1c[nH]c2ccc(O)cc12)C(=O)O (stereo not given) [5-hydroxytryptophan (5-HTP)] | 41.1% (inactive) |
| CCC(C)(Oc1ccc(C2(c3ccc(OC(C)(CC)C(=O)O)cc3)CCCCC2)cc1)C(=O)O (stereo not given) [Clinofibrate] | 52.6% (inactive) |
| O=C(/C=C/c1ccc(CN(CCO)CCc2c[nH]c3ccccc23)cc1)NO [Dacinostat] | 4.88% (active) |
| CC(C)C[C@@H](C=O)NC(=O)[C@H](CC(C)C)NC(=O)[C@H](CC(C)C)NC(=O)OCc1ccccc1 | 7.69% (active) |
| O=NO [Sodium Nitrite] | 52.2% (inactive) |
| CCNC(=O)c1noc(-c2cc(C(C)C)c(O)cc2O)c1-c1ccc(CN2CCOCC2)cc1 [Luminespib (NVP-AUY922)] | 6.33% (active) |
| CO[C@H]1C[C@@H]2CC[C@@H](C)[C@@](O)(O2)C(=O)C(=O)N2CCCC[C@H]2C(=O)O[C@H]([C@H](C)C[C@@H]2CC[C@@H](O)[C@H](OC)C2)CC(=O)[C@H](C)/C=C(\C)[C@@H](O)[C@@H](OC)C(=O)[C@H](C)C[C@H](C)/C=C/C=C/C=C/1C [Rapamycin] | 37.8% (inactive) |
| CC(C)c1c(C(=O)Nc2ccccc2)c(-c2ccccc2)c(-c2ccc(F)cc2)n1CC[C@@H](O)C[C@@H](O)CC(=O)O [Atorvastatin] | 41.6% (inactive) |
| CC[C@H](/C=C/[C@@H](C)[C@@H]1CC[C@H]2[C@@H]3CC=C4C[C@@H](O)CC[C@]4(C)[C@@H]3CC[C@@]21C)C(C)C [Stigmasterol] | 44.8% (inactive) |
| C[C@H](Cn1cnc2c(N)ncnc21)OCP(=O)(O)O [Tenofovir] | 36.4% (inactive) |
| O=S(=O)(c1cccc2cnccc12)N1CCCNCC1 [Fasudil Hydrochloride] | 48.7% (inactive) |
| OC[C@H]1O[C@@H](n2cnc3c(O)ncnc32)[C@H](O)[C@@H]1O [Inosine] | 47.7% (inactive) |
| COc1ccc(CNc2nc(N3CCC[C@H]3CO)ncc2C(=O)NCc2ncccn2)cc1Cl [Avanafil] | 46.5% (inactive) |
| Cc1nn(-c2ccccc2)c(C)c1/C=N/N1CCN(Cc2ccccc2)CC1 | 48.6% (inactive) |
| O=C(/C=C\n1cnc(-c2cc(C(F)(F)F)cc(C(F)(F)F)c2)n1)N1CC(F)(F)C1 | 24.1% (inactive) |
| CC(C)C1CCC(C(=O)N[C@H](Cc2ccccc2)C(=O)O)CC1 (stereo not given in full) [Nateglinide] | 46.5% (inactive) |
| N#C/C(=C\c1ccc(O)c(O)c1)C(=O)NCc1ccccc1 [Tyrphostin Ag 490] | 42.9% (inactive) |
| CN(C)CCOC(c1ccccc1)c1ccccc1 [Diphenhydramine] | 47.9% (inactive) |
| CC(=O)N1CCN(CCOc2ccc(C3CCN(C4=Nn5c(nnc5C(F)(F)F)CC4)CC3)cc2)CC1 | 43.8% (inactive) |
| CO[C@H]1/C=C\C=C(/C)C(=O)NC2=CC(=O)/C(=N\CCN(C)C)C(=C2O)C[C@@H](C)C[C@H](OC)[C@H](O)[C@@H](C)/C=C(\C)[C@@H]1OC(N)=O [Alvespimycin] | 12.4% (active) |
| COc1c(C)c(C(=O)c2ccc(N)c(C(=O)O)c2)n2ccccc12 | 39% (inactive) |
| CC(C)c1ccccc1Cc1cc(C(=O)Nc2ccc(S(=O)(=O)c3ccccc3C(C)(C)C)cc2)c(O)c(O)c1O | 16.4% (active) |

| SMILES | percentage of GFP+ |
| --- | --- |
| COc1ccc(-c2ccc3ncc4c(c3c2)n(-c2ccc(N3CCNCC3)c(C(F)(F)F)c2)c(=O)n4C)cn1 | 10.6% (active) |
| CCN(c1cc(-c2ccc(CN3CCOCC3)cc2)cc(C(=O)NCc2c(C)cc(C)nc2O)c1C)C1CCOCC1 | 54.5% (inactive) |
| N=C(N)NC(=O)c1nc(Cl)c(N)nc1N [Amiloride] | 33.1% (inactive) |
| CN(Cc1ccc(C(C)(C)C)cc1)Cc1cccc2ccccc12 [Butenafine] | 51.2% (inactive) |
| CC(=O)Oc1cc2c(s1)CCN(C(C(=O)C1CC1)c1ccccc1F)C2 (stereo not drawn) [Prasugrel] | 49.3% (inactive) |
| COc1ccc(COc2ccc(Cc3cnc(N)nc3N)cc2OC)cc1 | 33.4% (inactive) |
| COC(=O)C1=C(C)N=C(C)/C(=C(/O)OC)C1c1ccccc1[N+](=O)[O-] (stereo not given) [Nifedipine] | 34.3% (inactive) |
| Cc1ccc(=O)n(-c2ccccc2)c1 [Pirfenidone] | 46% (inactive) |
| C#Cc1cccc(Nc2ncnc3cc(OC)c(OCCCCCCC(=O)NO)cc23)c1 | 37.4% (inactive) |
| COc1ccc2cccc(CCNC(C)=O)c2c1 [Agomelatine] | 39.1% (inactive) |
| Cc1cc(N2CCOCC2)ccc1Nc1nc(NC2CCCCC2)c2[nH]cnc2n1 | 33.6% (inactive) |
| CCCc1cc(C)nc(O)c1CNC(=O)c1cc(-c2ccc(N3CCN(C(C)C)CC3)nc2)cc2c1cnn2C(C)C | 39.6% (inactive) |
| Cn1cnc2c(F)c(Nc3ccc(Br)cc3F)c(C(=O)NOCCO)cc21 | 44.7% (inactive) |
| CO/C(O)=C1\C(C)=NC(C)=C(C(=O)O[C@@H]2CCCN(Cc3ccccc3)C2)[C@@H]1c1cccc([N+](=O)[O-])c1 [Benidipine] | 41.8% (inactive) |
| CC(/C=C/C(=O)NO)=C\[C@@H](C)C(=O)c1ccc(N(C)C)cc1 [Trichostatin A] | 10.8% (active) |
| C[C@@H](Oc1cc(-n2cnc3ccc(CN4CCN(C)CC4)cc32)sc1C(N)=O)c1ccccc1C(F)(F)F | 27.8% (inactive) |
| COc1ccc(Cn2ccc3ccc(C(=O)NO)cc32)cc1 | 47.2% (inactive) |
| CC(=O)NC[C@H]1CN(c2ccc(N3CCOCC3)c(F)c2)C(=O)O1 [Linezolid] | 52.5% (inactive) |
| CCCCc1nc2cc(/C=C/C(=O)NO)ccc2n1CCN(CC)CC [Pracinostat] | 24.8% (inactive) |
| CC#C[C@]1(O)CC[C@H]2[C@@H]3CCC4=CC(=O)CCC4=C3[C@@H](c3ccc(N(C)C)cc3)C[C@@]21C [Mifepristone] | 46.9% (inactive) |
| Cc1cccc(C)c1OCC(C)N (stereo not given) [Mexiletine] | 46% (inactive) |
| CCc1cnn2c(NCc3ccc[n+]([O-])c3)cc(N3CCCC[C@H]3CCO)nc12 [Dinaciclib] | 13% (active) |

From the supplement of paper PMC11060735
